N370S GC mod – N370S glucocerebrosidase modulation, Gaucher chaperone candidate; P04062; N370S GC spleen homogenate, 4MU-glucoside fluorescence; Potency, µM (top dose mostly 59.4 µM), without a hit: at the top dose activity change, negative = inhibition, most hits filed as inhibitors; hit rate 0.092% among 330,000;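 also: potency is read from the fitted curve at half-maximal effect; 0% = full enzyme activity and -100% = no enzyme basal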
GLA spleen mod – inhibitors or activators of human alpha-galactosidase in spleen homogenate; P06280; human spleen homogenate, 4MU-alpha-Gal fluorescence, 40 min; Potency, µM (doses to about 80 µM), for inactives: at the highest dose activity change, negative = inhibition, most hits filed as inhibitors; hit rate 0.008% among 240,000;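 also: potency is read from the fitted curve at half-maximal effect; 0% = enzyme with vehicle and -100% = no enzyme basal signal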
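Spleen homogenate 1 ug + cpd (titration) + 4-MU-alpha-D-galactopyranoside 1 mM; 37C 40 min; 50 mM citrate/phosphate pH 5.0, 0.01% Tween-20; stop pH 10; fluorescence 365/440; AC50 via Hill.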
GAA glycogen – alters human alpha-glucosidase cleavage of glycogen. hit rate 0.38% among 300,000. recombinant GAA, glycogen substrate, Amplex Red glucose oxidase fluorescence. Potency, µM (series often up to 76.4 µM), for inactives: at the top dose activity change, negative = inhibition, hits mostly inhibitors. P10253. AID 2100;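 also: potency is read from the fitted curve at half-maximal effect; 0% = full enzyme reaction and -100% = no-enzyme basal signal; the screen sought inhibitors and activators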
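Recombinant human enzyme (4 nM); glycogen substrate; 37 C, 40 min, pH 5.0. Readout: coupled glucose oxidase/Amplex Red fluorescence.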
GAA inhib – inhibitors of human lysosomal alpha-glucosidase. hit rate 0.005% among 200,000. purified human GAA, 4-MU-alpha-glucoside fluorescence. AID 1466. P10253. Potency, µM (series often up to 76.9 µM), inactives show at the top dose activity change, negative = inhibition, actives largely listed as inhibitors;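 also: potency is read from the fitted curve at half-maximal effect; plate controls were uninhibited enzyme wells for no effect and no-enzyme background for full effect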
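Compounds are titrated up to 77 uM against 4 nM human enzyme. Substrate 4-methylumbelliferyl-alpha-D-pyranoside (400 uM) reacts 20 min at room temperature in pH 5.0 buffer; liberated 4-methylumbelliferone is read at 440 nm.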
GLA inh pH 4.5 – blocks human alpha-galactosidase A at pH 4.5; P06280; purified enzyme, 4-MU-alpha-Gal fluorescence, pH 4.5; activity change, negative = inhibition, % at 105 µM; 230,000 tested, under 10 active; AID 1467;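 also: 0% = full activity with enzyme and -100% = basal without enzyme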
Target sequence (P06280 whole entry, looked up): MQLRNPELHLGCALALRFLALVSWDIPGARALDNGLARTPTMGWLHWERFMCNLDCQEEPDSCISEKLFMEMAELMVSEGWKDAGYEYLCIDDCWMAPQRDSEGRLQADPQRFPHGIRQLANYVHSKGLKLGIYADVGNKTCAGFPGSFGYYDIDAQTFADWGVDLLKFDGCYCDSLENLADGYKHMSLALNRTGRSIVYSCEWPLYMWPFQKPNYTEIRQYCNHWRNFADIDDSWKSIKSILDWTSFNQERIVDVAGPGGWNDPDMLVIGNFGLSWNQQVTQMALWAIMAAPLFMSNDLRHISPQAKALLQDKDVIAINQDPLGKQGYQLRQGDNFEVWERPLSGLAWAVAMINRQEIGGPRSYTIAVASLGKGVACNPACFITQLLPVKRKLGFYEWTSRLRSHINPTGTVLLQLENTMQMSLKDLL
GAA spleen mod – inhibitors or activators of human alpha-glucosidase in spleen homogenate; P10253; human spleen homogenate, 4-MU-alpha-glucoside fluorescence; Potency, µM (series often up to 79.9 µM), for inactives: at the top dose activity change, negative = inhibition, usual class: inhibitors; hit rate 0.006% among 240,000;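 also: potency is read from the fitted curve at half-maximal effect; 0% = enzyme with vehicle and -100% = no enzyme basal signal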
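Enzyme source: human spleen homogenate, 1 ug/well. Buffer 50 mM citric acid/K phosphate pH 5.0, 0.01% Tween-20. 4-MU-alpha-glucoside 1 mM; 37 C x 40 min; NaOH/glycine stop; fluorescence.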
Numbers without * were called inactive; ? = inconclusive; · = not tested or not shown; ! = not confirmed by another sample; [ ] = dose if it differs, or a comment. The list is not random: actives were taken first. Their share in the collection is about 0.43%. Calls follow the shape of the dose curve; as a rule, active = well fitted curve in the direction sought with a large enough effect; inconclusive = small, poorly fitted or top-dose-only effect, or another doubt; inactive = no such curve, though single readings can be large; an effect the other way counts as inactive or inconclusive.

SMILES	N370S GC mod	GLA spleen mod	GAA glycogen	GAA inhib	GLA inh pH 4.5	GAA spleen mod
CCOC(=O)c1[nH]c2ccc(OC)cc2c1NC(=S)N1CCN(C(=O)OCC)CC1	4.0%	-1.4%	?	1.3%	1.8[21.1 µM]	-4.4%
CC1CCC(C(C)C)C(OCC(O)CNC(C)C)C1 (stereo not given)	-6.3%	3.7%	-7.5%	·	-3.3	-2.6%
Cc1ccc(C)c2sc(N)nc12	-11.3%	6.4%	-8.3%	2.0%	0.0	11.8%
C[C@H]1Cc2c(COc3ccccc3)nc3c(c2CO1)CN(C(=O)NCCc1c[nH]c2ccccc12)CC3	-9.3%[12.8 µM]	-0.8%[17.5 µM]	·	·	3.4	2.4%[17.4 µM]
CCOC(=O)Cc1csc(NC(=O)Cc2ccc(Cl)cc2)n1	-9.1%	1.3%	-3.2%	·	-6.7	-5.6%
CC(Cc1ccc(O)c(O)c1)C(C)Cc1ccc(O)c(O)c1 (stereo not given)	-2.8%	-9.3%	·	·	-4.8	-0.9%
Nc1[nH]nc2nc3ccccc3cc12	9.3%	5.9%	?	-0.8%	-1.5	-4.3%
CC(C)NC(=O)N1CC2(CCN(C(=O)c3cc(C(F)(F)F)cc(C(F)(F)F)c3)CC2)C1	0.0%	-6.0%	·	·	·	4.9%
CCCCCCCCCCCC	-2.4%	-0.9%	·	·	·	4.1%
CC[C@H](C)[C@H](NC(=O)[C@H](Cc1cnc[nH]1)NC(=O)[C@@H](NC(=O)[C@H](CCCNC(=N)N)NC(=O)[C@H](CCCCN)NC(=O)[C@H](CCCNC(=N)N)NC(=O)[C@H](CCCCN)NC(=O)[C@@H](N)CC(N)=O)[C@@H](C)CC)C(=O)NCC(=O)N1CCC[C@H]1C(=O)NCC(=O)N[C@@H](CCCNC(=N)N)C(=O)N[C@@H](C)C(=O)N[C@@H](Cc1ccccc1)C(=O)N[C@@H](Cc1ccc(O)cc1)C(=O)N[C@H](C(=O)N[C@H](C(=O)N[C@@H](CCCCN)C(=O)N[C@@H](CC(N)=O)C(=O)N[C@H](C(=O)N[C@H](C(=O)NCC(=O)N[C@H](C(=O)N[C@H](C(=O)N[C@@H](CS)C(=O)O)[C@@H](C)CC)[C@@H](C)O)[C@@H](C)CC)[C@@H](C)CC)[C@@H](C)O)[C@@H](C)O	-7.7%	-5.4%	·	·	·	6.2%
CC(=O)c1ccc(NC(=O)COc2ccccc2-c2nc(C(C)C)no2)cc1	·	·	-9.8%[76.3 µM]	·	·	·
COc1cccc(-n2cn[nH]c2=S)c1	1.8%	1.3%	-6.5%	-1.8%	2.7[21.1 µM]	1.1%
COc1ccc2[nH]cc(CCNc3ccnc(-c4ccccc4C)n3)c2c1	14.1µM*	31.6µM*	·	·	·	-20.9%
COc1cccc(/C=N/Nc2ccc(S(=O)(=O)O)cc2)c1O	-3.9%	-3.0%	7.88µM*	5.1%	6.4	1.3%
CCN(Cc1ccccc1)C(=O)C(=O)c1cn(CC(=O)N2CCCC2)c2ccccc12	0.1%	·	·	·	·	·
CC(=O)Nc1nc(C)c(-c2csc(Nc3ccc(O)cc3)n2)s1	?	1.5%	25.1µM*	0.1%	-0.3	1.5%
COc1ccc(O)c(-c2c(-c3ccc(Cl)cc3)n[nH]c2C)c1	-16.5%	-5.0%	10µM*	-8.4%	-6.9	0.8%
COc1ccc(CNc2ccnc(-c3ccccc3Cl)n2)c(OC)c1	4.47µM*	?	·	·	·	-9.6%
NC(=O)c1c(NC(NC(=O)c2ccco2)C(=O)c2ccc(Cl)cc2)sc2c1CCCC2 (stereo not given)	26.5%	-6.8%	-0.6%	-11.6%	-3.2	-17.4%
O=C1Cc2cc(S(=O)(=O)N3CCN(c4ccc(C(F)(F)F)cc4)CC3)ccc2N1	·	·	-25.0%[76.3 µM]	·	·	·
